To fix the notation:
T1: RBFOX1 RRM RbFoxmut (Fox-RRM*) (Homo sapiens, UniProt Q9NWB1 109-208, R118D;E147R;N151S;E152T)
T1 sequence: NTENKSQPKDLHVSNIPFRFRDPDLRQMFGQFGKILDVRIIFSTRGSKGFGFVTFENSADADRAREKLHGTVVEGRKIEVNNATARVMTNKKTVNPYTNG

B1: UAACCGA (DNA:RNA)
RNA: GGGAGACCGGAAUUCAGAUUGUCCUAACCGAUUAAAUCCCGUCGUAGCCACCA
DNA 1: CAATCTGAATTCCGGTCTCCC
DNA 2: TGGTGGCTACGACGGGATT
B2: UGACGUC (DNA:RNA)
RNA: B1 RNA with A26G, C29G, G30U, A31C
DNA 1: CAATCTGAATTCCGGTCTCCC
DNA 2: TGGTGGCTACGACGGGATT
B3: UGGUAGU (DNA:RNA)
RNA: B1 RNA with A26G, A27G, C28U, C29A, A31U
DNA 1: CAATCTGAATTCCGGTCTCCC
DNA 2: TGGTGGCTACGACGGGATT
B4: UGCCGUU (DNA:RNA)
RNA: B1 RNA with A26G, A27C, C29G, G30U, A31U
DNA 1: CAATCTGAATTCCGGTCTCCC
DNA 2: TGGTGGCTACGACGGGATT
B5: CCAUGGC (DNA:RNA)
RNA: B1 RNA with U25C, A26C, C28U, C29G, A31C
DNA 1: CAATCTGAATTCCGGTCTCCC
DNA 2: TGGTGGCTACGACGGGATT
B6: AUCUUAC (DNA:RNA)
RNA: GGGAGACCGGAAUUCAGAUUGUCCAUCUUACUUAAAUCCCGUCGUAGCCACCA
DNA 1: CAATCTGAATTCCGGTCTCCC
DNA 2: TGGTGGCTACGACGGGATT
B7: UGAUGUG (DNA:RNA)
RNA: B1 RNA with A26G, C28U, C29G, G30U, A31G
DNA 1: CAATCTGAATTCCGGTCTCCC
DNA 2: TGGTGGCTACGACGGGATT
B8: UGAUGUC (DNA:RNA)
RNA: B6 RNA with A25U, U26G, C27A, U29G, A30U
DNA 1: CAATCTGAATTCCGGTCTCCC
DNA 2: TGGTGGCTACGACGGGATT
B9: UGAGAUG (DNA:RNA)
RNA: B1 RNA with A26G, C28G, C29A, G30U, A31G
DNA 1: CAATCTGAATTCCGGTCTCCC
DNA 2: TGGTGGCTACGACGGGATT

For 9 molecules, binding signal results are on record in PMC9911399, “Two distinct binding modes provide the RNA-binding protein RbFox with extraordinary sequence specificity”.

Where a chain is given by its changes, count along the chain named. Over roughly 16,000 sequences, “ka relative to ugcaugu” has its median near 0.096; the highest 2% begin near 0.35. Shown is part of a subset that was picked to be rich in the highest values.

The target in the experiment is T1, RBFOX1 RRM RbFoxmut (Fox-RRM*). Description: EMSA; HiTS-Eq, 1 nM pool, 10 min; buffer printed only for the single-RNA assays: 10 mM Tris pH 7.5, 150 mM NaCl, 3.4 mM EDTA, 0.001% NP-40, 30 C. As to conditions: tags: His6 N-terminal (pET28a); label: 5' 32P. Summed up: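 Purified RbFox RRM (wild type or mutant) was equilibrated for 10 min in 50 µL with 1 nM of a 5′-radiolabelled pool of RNA with 7 randomized nucleotides, its flanks annealed to DNA oligonucleotides, across increasing protein concentrations. Free RNA was separated by 8% native PAGE, excised, reverse-transcribed, PCR-barcoded and sequenced on an Illumina HiSeq 2500. Relative association constants came from read-count changes of each variant against the control reaction, normalised to the cognate motif.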
On to B1, for which the binding signal is 0.0866 KA relative to UGCAUGU.
For the molecule B2, the binding signal is 0.0923 KA relative to UGCAUGU.
For B3 the value was 0.163 KA relative to UGCAUGU; for B4, 0.113 KA relative to UGCAUGU; for B5, 0.0829 KA relative to UGCAUGU.
The same measure for B6: 0.12 KA relative to UGCAUGU; for B7: 0.184 KA relative to UGCAUGU.
In the case of B8, the binding signal was 0.207 KA relative to UGCAUGU.
Regarding B9, the binding signal was 0.429 KA relative to UGCAUGU.
